# KB-3-1 tox: qHTS assay for MDR1-selective chemotherapeutics: Primary screen using the parental adenocarcinoma cell KB-3-1; Potency, µM (doses to about 46.1 µM), actives largely listed as cytotoxic; 400,000 tested, 1.4% active; AID 1347075, 2019; KB-3-1 viability, CellTiter-Glo ATP luminescence, 72 h; also: nearly all actives have a fitted effect of over 60% in size
#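 72 h, 37 °C compound treatment of KB-3-1 parental cells; CellTiter-Glo added, 10 min, luminescence read. Data corrected against DMSO-only plates and normalized before curve fitting.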
# PINK1 expr mod: A Quantitative High throughput Screen to Identify Chemical Modulators of PINK1 Expression | PINK1 immunofluorescence, high-content cytometry, 24 h | Potency, µM (titrated, usually from 76.6 µM), usual class: activators | 410,000 tested, 0.2% active; active = well fitted activation curve with a large enough effect; inconclusive = small, poorly fitted or top-dose-only effect; cell line not stated here; also: nearly all actives have a fitted effect of over 65% in size
#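 Readout is PINK1 immunofluorescence, quantified alongside mitochondrial, cell and nuclear markers by laser-scanning microplate cytometry. Cells from a stable line were exposed to compound titrations (5 concentrations) for 24 hours, with CCCP controls.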
# MCF10A rereplic: A quantitative high throughput screen for small molecules that induce DNA re-replication in MCF 10a normal breast cells | 350,000 tested, 2.9% active | MCF 10A DNA re-replication, Hoechst nuclear intensity, 48 h | AID 624296, 2012 | Potency, µM (top dose mostly 46.1 µM), usual class: activators; also: nearly all actives have a fitted effect of over 50% in size
# KB-V1 MDR tox: qHTS assay for MDR1-selective chemotherapeutics: Primary screen using the drug-selected MDR subline cells KB-V1. KB-V1 MDR cells viability, CellTiter-Glo, 72 h. Potency, µM (highest dose often 46.1 µM), hits mostly cytotoxic. 400,000 tested, 3.4% active. AID 1347076, 2019; also: nearly all actives have a fitted effect of over 60% in size
#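 Drug-selected KB-V1 cells, grown in DMEM lacking phenol red with 10% FBS, receive compound titrations; after three days at 37 degrees C, surviving cell ATP is quantified by CellTiter-Glo luminescence and responses normalized and curve-fitted.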
# SW480 rerep: A quantitative high throughput screen for small molecules that induce DNA re-replication in SW480 colon adenocarcinoma cells. SW480 DNA re-replication, Hoechst DNA content imaging, 48 h. Potency, µM (top dose mostly 46.1 µM), usual class: activators. 340,000 tested, 1.8% active; also: nearly all actives have a fitted effect of over 55% in size
#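 250 cells/well; 23 nL cpd via pin tool; 48 hr, 37 C, 5% CO2; Hoechst 40 min; imager read of total nuclear intensity, ex 405/em 500-530 nm.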
# A number is an active result; 0 = inactive; ? = inconclusive; - = no result given. Compounds with a hit are over-represented: about 6.7% of the library has one in this group of screens. Unless noted, calls follow the shape of the dose curve; as a rule, active = well fitted curve in the direction sought with a large enough effect; inconclusive = small, poorly fitted or top-dose-only effect, or another doubt; inactive = no such curve, though single readings can be large; an effect the other way counts as inactive or inconclusive.
SMILES,KB-3-1 tox,PINK1 expr mod,MCF10A rereplic,KB-V1 MDR tox,SW480 rerep
O=C(CCC1CCCC1)c1c(O)c2ccccc2oc1=O,?,0,18.4µM,0,0
S=P(NCCSCc1ccccc1)(N1CC1)N1CC1,0,0,15µM,0,9.2µM
CC(C)(C)c1cc(O)ccc1O,-,-,30µM,-,?
CCCCn1c(O)c(C(CC)=NCc2ccc(F)cc2)c(=O)[nH]c1=O,?,0,0,10.3µM,0
Nc1c(C(=O)NCCc2ccccc2)c2nc3ccccc3nc2n1CCN1CCOCC1,0,0,0,23.1µM,0
Cc1ccc2scc(N3CCN(C)CC3)c(=O)c2c1,0,0,-,0,-
CCC(CC)N1CCN(Cc2nc3ccccc3c(=O)n2-c2ccc(F)cc2)CC1,0,0,0.58µM,?,0
CC(C)(O)[C@H]1O[C@H]2CC[C@@]3(C)[C@@](O)(CC[C@H]4Cc5c([nH]c6ccccc56)[C@@]43C)C2=CC1=O,0,0,?,0,0.731µM
O=C(Oc1ccccc1)N1CCC[C@@]2(CCN(Cc3nccs3)C2)C1,-,0,-,-,-
CCS(=O)(=O)C(C)(C)S(=O)(=O)CC,-,-,0,-,0
COc1cc(-n2c(=S)[nH]c3ccccc3c2=O)c(Cl)cc1Cl,?,0,?,?,0
Clc1ccccc1Cl,-,-,0,-,0
O=c1c2ccccc2nc(CN2CCCCCC2)n1-c1ccc(F)cc1,0,0,0,0,0
CCOC(=O)[C@]12Cc3ccccc3[C@H]1N(CCC(=O)OC)C(=O)c1cc(OC)ccc12,?,0,-,9.2µM,-
COc1ccc(CCN)cc1OC,0,0,0,0,0
COc1ccc(O)c(C(C)(C)C)c1,0,0,0,0,0
C[C@]12CC[C@H](O)CC1=CCC1C2CC[C@@]2(C)C1CC[C@@H]2OCc1ccccc1 (stereo partly specified),0,0,0,0,0
COc1cc(C2c3cc4c(c(O)c3CC3COC(=O)C32)OCO4)cc(OC)c1O (stereo unspecified),0.016µM,0,-,0.18µM,-
C[C@H](CO)N1C[C@H](C)[C@@H](CN(C)C(=O)NC2CCCCC2)Oc2c(cccc2N(C)C)C1=O,0,0,0,0,?
CCCCN(CC)c1c([N+](=O)[O-])cc(C(F)(F)F)cc1[N+](=O)[O-],-,0,-,-,-
Cc1noc(C)c1C(=O)N1CCC2(CCCN(CC(C)C)C2)CC1,-,0,-,-,-
C=CCc1cc(OC)c2c(c1)OCO2,0,0,0,0,0
CCN(C[C@H]1N[C@@](C)(C(=O)OC)[C@H]2C(=O)N(Cc3ccccc3)C(=O)[C@@H]12)C(=O)Nc1ccccc1,0,0,0,0,?
CCCCn1c(O)c(C=NCCCn2ccnc2)c(=O)[nH]c1=O,0,0,0,0,0
Cc1[nH]c(=O)[nH]c(=O)c1/C=C/C(=O)OCC(C)C,0,0,0,?,?
SMILES,KB-3-1 tox,PINK1 expr mod,MCF10A rereplic,KB-V1 MDR tox,SW480 rerep
C#C[C@]1(O)CC[C@H]2[C@@H]3CCC4=CC(=O)CC[C@]4(C)[C@H]3CC[C@@]21C,0,0,0,0,0
CC(=O)OO,-,-,0,-,0
Clc1ccccc1-c1cncnc1NCCc1cnc[nH]1,-,0,-,-,-
CC(C)Oc1cc(-n2c(=S)[nH]c3ccccc3c2=O)c(Cl)cc1Cl,?,?,0,23µM,0
CCC12C=CCN3CCC4(c5ccc(OC)cc5N(C)C4[C@@](O)(C(=O)OC)C1OC(C)=O)C32 (stereo partly specified),-,0,-,-,-
CCOC(=O)[C@]12Cc3cc(OC)ccc3[C@H]1N(CCC(=O)OC)C(=O)c1cc(OC)ccc12,5.17µM,0,-,?,-
ClC1=C(Cl)C2(Cl)C(CBr)CC1(Cl)C2(Cl)Cl (stereo unspecified),-,-,19µM,-,0
O=C(COc1ccccc1Cl)N1CCN(CCc2ccccn2)CC1,0,0,-,0,-
Cc1ccc(-n2c(/C=C/c3cccs3)nc3ccccc3c2=O)cc1C,-,0,-,-,-
c1ccc(Nc2ccc3ccccc3c2)cc1,0,0,0,0,0
O=C1C2CC=CCC2C(=O)N1SC(Cl)(Cl)Cl (stereo unspecified),-,-,4.22µM,-,6.68µM
O=C(O)CF,-,0,-,-,-
O=c1[nH]c(=S)n(CCC2=CCCCC2)c(O)c1/C=N/N1CCOCC1,0,0,18.4µM,0,?
CC1=CC(O)C(O)C2(C)C1CC1OC(=O)CC3C(C)C(O)C(=O)C2C13CO (stereo unspecified),18.4µM,0,0,0,?
Cc1cc(C)c(N=Cc2c(O)[nH]c(=O)[nH]c2=O)c(C)c1,6.51µM,0,0,5.17µM,0
CC/C(=N\N1CCCCCC1)c1c(O)n(-c2ccccc2C)c(=O)[nH]c1=O,0,0,0,12µM,0
Cc1cccc(N2CCc3c2nc2ccccc2c3N)c1,?,?,14.6µM,?,0
COC(=O)C1=C(c2ccc(F)cc2OCc2ccccc2)C[C@@H]2CC[C@H]1N2C(=O)NCc1ccc(C(F)(F)F)cc1,0,0,14.6µM,0,0
COc1cc2c3cc1Oc1cc(ccc1O)C[C@@H]1c4c(cc(OC)c(O)c4Oc4cccc(c4)C[C@@H]3N(C)CC2)CC[N+]1(C)C,0,0,0,0,0
C=CCNC(=O)c1c(N)n(Cc2ccco2)c2nc3ccccc3nc12,0,0,0,0,0
O=[N+]([O-])c1ccc(NCc2ccccc2)c2nonc12,0,39.8µM,0,0,0
CCC(C)C1O[C@]2(C=CC1C)CC1CC(C/C=C(\C)[C@H](OC3CC(OC)C(O[C@H]4CC(OC)[C@@H](O)C(C)O4)C(C)O3)[C@@H](C)/C=C/C=C3\COC4C(O)C(C)=C[C@H](C(=O)O1)[C@@]34O)O2 (stereo partly specified),-,-,?,-,0
CC(C)[C@H]1CC2C3CC=C4C[C@@H](O)CC[C@]4(C)C3CC[C@]2(C)[C@H]1O (stereo partly specified),0,0,18µM,0,?
COc1cc2c3cc1Oc1c(OC)c(OC)cc4c1[C@H](Cc1ccc(cc1)Oc1cc(ccc1O)C[C@H]3N(C)CC2)N(C)CC4,0,0,0,?,0
COc1ccc(CNC(=O)/C=C/c2ccc3[nH]cc(CCN(C)C)c3c2)cc1,0,0,0,0,3.16µM
COc1cc(C2c3cc4c(cc3C(OC(C)=O)[C@H]3COC(=O)C23)OCO4)cc(OC)c1OC (stereo partly specified),-,0,-,-,-

# Assay outcomes from PubChem BioAssay.
